Tested on: RARa homodimer (NR concentration 270 nM)
Experiment: PBM binding z-score (relative to random genomic background probes); higher = stronger binding; sequences stand for … in GC…GCGATTGACAGCGTAGAATGAAGG
Method in brief: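 Regression normalization was applied to scanned fluorescence from custom Agilent 4×180K protein-binding microarrays. Before scanning, arrays were incubated 1 h with ligand-free nuclear receptor dimers, and binding was detected with antibodies against each partner (one per run). Binding z-scores use the random background probes as reference.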

Question: For CATACAGGGTCAGCAAGGCCAGAGTAGGGACGGC, which PBM binding z-score is on record?
Answer: Its PBM binding z-score is 0.341.

Question: With CCTACTGGGCCAAAAAAGTCATTGATGCCGATAA as the sequence, how does the PBM binding z-score read?
Answer: The PBM binding z-score was -0.0226.

Question: Which PBM binding z-score does the source give for CCAGACAGGTGGAAGGTAACTCAGTCTGGTACGC here?
Answer: Its PBM binding z-score is 0.246.

Question: GCTAGTTGGTCAGTAAAGGGTCACACACCGGTCG was tested. Which PBM binding z-score did it give?
Answer: Its PBM binding z-score is 0.553.

Question: With TCTTGTAGCTCAAGCAGGTTAAGAAAGCCTGAGT as the sequence, how does the PBM binding z-score read?
Answer: Its PBM binding z-score is -0.944.

Question: How did the PBM binding z-score turn out when ACTAGCAGGCCAAGGGTCACTAAAGATTAGTCCG was run?
Answer: The PBM binding z-score was 0.15.

Question: With CCGACTGGGGCCAGGTTACCATAACGCACAGCCA as the sequence, how does the PBM binding z-score read?
Answer: The PBM binding z-score was -0.0137.

Question: ATATGTAGGTTATCGGGTCATTCAATTTGCGCAT was tested. Which PBM binding z-score did it give?
Answer: The PBM binding z-score was 1.75.

Question: CCTTTCGGGTCACTCCAGGTTATAGCATCGGAGT was tested. Which PBM binding z-score did it give?
Answer: Its PBM binding z-score is 0.474.

Question: With ACAGACAGGTGAGTGAAGGTAACTCCGCTGGACG as the sequence, how does the PBM binding z-score read?
Answer: Its PBM binding z-score is -0.274.

Question: TGTCAAAGTTCAACGGTAACGTAAGTATCCACAC was tested. Which PBM binding z-score did it give?
Answer: Its PBM binding z-score is 1.62.

Question: With ATCTGTAGGTTAAGGGTCATTCAGGTTGGTTCGC as the sequence, how does the PBM binding z-score read?
Answer: Its PBM binding z-score is 2.88.

Question: For GGAAGGAGGGCAAAGTTGATAGCATCTGTCGACG, which PBM binding z-score is on record?
Answer: Its PBM binding z-score is 1.19.

Question: Which PBM binding z-score does the source give for CGTCGAAGTTCAAGGTAACGTAACAGAAAGCAGC here?
Answer: Its PBM binding z-score is -0.214.

Question: How did the PBM binding z-score turn out when AGTCAAAGTTCATCCAGGTAACGTAAGATATGCT was run?
Answer: Its PBM binding z-score is 1.34.

Question: For TAGCCTAGGTCATGGGCGAGTATACCACGCGAAC, which PBM binding z-score is on record?
Answer: Its PBM binding z-score is -0.782.

Question: CCAGACAGGTGAGAAGGTAACTAAGCCTCGATTA was tested. Which PBM binding z-score did it give?
Answer: The PBM binding z-score was 0.36.

Question: With CATACAGGGTCAGCTACGCCAGAGTAGGGACGGC as the sequence, how does the PBM binding z-score read?
Answer: Its PBM binding z-score is 0.771.

Question: CATACAGGGTCAGCGAGGCCAGAGTAGGGACGGC was tested. Which PBM binding z-score did it give?
Answer: Its PBM binding z-score is 0.389.

Question: For AATACAGGGTCATCGCAGGCCAGAGTACGCACAG, which PBM binding z-score is on record?
Answer: The PBM binding z-score was 1.07.

Question: Which PBM binding z-score does the source give for TCATATAGGAAATACAGGTGAAAGTCGGCATCTA here?
Answer: Its PBM binding z-score is 1.97.

Question: TTACCAAGGTGGGCTGAGGTCGTTGATCCAACTC was tested. Which PBM binding z-score did it give?
Answer: Its PBM binding z-score is 0.0238.

Question: Which PBM binding z-score does the source give for CAAACTAGGTCACCGGAAGGTCAAACTCCGCATG here?
Answer: The PBM binding z-score was 2.71.

Question: Which PBM binding z-score does the source give for TAGCCTAGGTCAGATCGGACCAGTATACGCTATA here?
Answer: Its PBM binding z-score is -0.814.

Question: How did the PBM binding z-score turn out when TCATATAGGTAAAAGGTGAAAGTCGGTGTGGTAA was run?
Answer: Its PBM binding z-score is 2.49.

Question: With ACTATTCGTTGAGACGAGGGCAACCGATAGGTTG as the sequence, how does the PBM binding z-score read?
Answer: Its PBM binding z-score is 0.418.

Question: With TCGAGTAGGTTACCAATGGGCCATTCAGCTTTCT as the sequence, how does the PBM binding z-score read?
Answer: The PBM binding z-score was -0.737.

Question: How did the PBM binding z-score turn out when TCGAGTAGGTTAGACGGGGCATTCAGCCAACATA was run?
Answer: Its PBM binding z-score is -0.49.

Question: With AGAATGAGGTTACTAAGATCAGGGAATTGCGGTC as the sequence, how does the PBM binding z-score read?
Answer: Its PBM binding z-score is -0.455.

Question: For CCGACTGAGGCAGAAAGGTTACCATACCATCCGG, which PBM binding z-score is on record?
Answer: The PBM binding z-score was 0.393.

Question: For GCAGACAGGTGAAACGCACGTAACTCAGGGTGGC, which PBM binding z-score is on record?
Answer: The PBM binding z-score was -0.719.

Question: How did the PBM binding z-score turn out when CCGACTGGGGCAGAAAGGTTACCATACCATCCGG was run?
Answer: Its PBM binding z-score is -0.549.

Question: Which PBM binding z-score does the source give for GCTCGGAGGAAAAGGTCAGAGCTTTGTCCGTAGA here?
Answer: The PBM binding z-score was 0.159.

Question: How did the PBM binding z-score turn out when AGAATGAGGTAAAGATCAGGGAAACAGAATACAT was run?
Answer: The PBM binding z-score was 0.446.

Question: For CAGCCCAGGTCAGGGCCAGTATAGGAGGAACGTT, which PBM binding z-score is on record?
Answer: Its PBM binding z-score is -0.138.

Question: With CGAACTAGGTCAGAACAGGACAGTGGAGGATGAT as the sequence, how does the PBM binding z-score read?
Answer: The PBM binding z-score was 0.321.

Question: CCTACTGGGCCATCAGGTCATTGATATCAACGTT was tested. Which PBM binding z-score did it give?
Answer: Its PBM binding z-score is 0.0562.

Question: Which PBM binding z-score does the source give for GTTTACGGGTCAAAGGTTATAGCATGAATAGAAT here?
Answer: Its PBM binding z-score is 0.857.

Question: Which PBM binding z-score does the source give for TCAGACAGGTGAAGGTAACTCCGGTACGCAGTCG here?
Answer: Its PBM binding z-score is 0.0905.

Question: How did the PBM binding z-score turn out when TAGCCTAGGTCATGGGCCAGTATGCCACGCGAAC was run?
Answer: Its PBM binding z-score is -0.739.
